Measurements reported in PubChem BioAssay (EPA / NIEHS).
Records with an inconclusive call do not appear. More than one record can exist for a structure, and the calls need not agree. Activity calls are given as the source filed them. How the source made its calls: active means hit-call score of the fitted dose curve at least 0.9, where 1 is the maximum; inconclusive means response in the unintended direction; inactive means score below 0.9.

Biological target: Bile acid receptor (Homo sapiens) (UniProt Q96RI1)
Test: OT_FXR_FXRSRC1_1440: Odyssey Thera (OT) 24-hour HEK293T Protein-Complementation Assay for Farnesoid X receptor/SRC-1 Co-activator (AID 2283384)
Summary of the method: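 Single endpoint, analysed for increased fluorescence against DMSO controls. HEK293T cells carrying FXR and SRC-1 linked to complementary reporter halves were exposed to chemicals for 24 h before reading.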

Bile acid receptor (Homo sapiens), sequence (Q96RI1 whole entry, looked up): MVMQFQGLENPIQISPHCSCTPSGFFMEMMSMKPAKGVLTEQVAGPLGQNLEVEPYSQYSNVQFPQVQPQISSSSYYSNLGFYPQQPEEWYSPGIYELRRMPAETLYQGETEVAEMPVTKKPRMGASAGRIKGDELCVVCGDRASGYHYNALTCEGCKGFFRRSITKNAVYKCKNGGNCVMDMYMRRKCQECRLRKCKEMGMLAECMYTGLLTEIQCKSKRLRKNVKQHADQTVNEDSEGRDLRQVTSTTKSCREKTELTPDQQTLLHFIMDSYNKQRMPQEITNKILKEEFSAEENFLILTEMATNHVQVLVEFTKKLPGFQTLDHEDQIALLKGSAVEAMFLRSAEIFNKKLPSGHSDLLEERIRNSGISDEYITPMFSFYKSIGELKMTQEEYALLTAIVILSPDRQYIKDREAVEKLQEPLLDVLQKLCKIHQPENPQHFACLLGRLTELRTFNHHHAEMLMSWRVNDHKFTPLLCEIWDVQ

Question: How did the outcome turn out when `COCCOCCOCCOC` was run?
Answer: inactive

Question: With `CC(C)=CCC/C(C)=C\CO` as the compound, how does the outcome read?
Answer: inactive

Question: How did the outcome turn out when `CN(C)c1ccc(Cc2ccc(N(C)C)cc2)cc1` was run?
Answer: inactive

Question: `Cc1ccc(C)c(O)c1` was tested. Which outcome did it give?
Answer: inactive

Question: With `CC1(C)C(=O)N(Br)C(=O)N1Br` as the compound, how does the outcome read?
Answer: inactive

Question: With `Cc1c(-c2cccnc2)c2ccccc2n1CCCCC(=O)O` as the compound, how does the outcome read?
Answer: inactive

Question: With `COC(=O)c1c(Cl)c(Cl)c(C(=O)OC)c(Cl)c1Cl` as the compound, how does the outcome read?
Answer: inactive

Question: How did the AC50 turn out when `CC(C)c1cccc(C(C)C)c1N1C(=O)c2ccc(O)cc2C1=O` was run?
Answer: 2.63 µM (active)

Question: How did the AC50 turn out when `COc1ccc(/C=C/S(=O)(=O)NC(=O)c2ccc(C)cc2Cl)cc1` was run?
Answer: 7.84 µM (active)

Biological target: Retinoic acid receptor RXR-alpha (Homo sapiens) (UniProt P19793)
Test: OT_NURR1_NURR1RXRa_0480: Odyssey Thera (OT) 8-hour HEK293T Protein Complementation Assay for Nurr1/retinoid X receptor (RXR) (AID 2283385)
Summary of the method: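 Gain in fluorescent complementation signal over DMSO, measured 8 hours after chemical dosing of human kidney HEK293T cells, indicated enhanced Nurr1–RXRα association.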

Retinoic acid receptor RXR-alpha (Homo sapiens), sequence (P19793 whole entry, looked up): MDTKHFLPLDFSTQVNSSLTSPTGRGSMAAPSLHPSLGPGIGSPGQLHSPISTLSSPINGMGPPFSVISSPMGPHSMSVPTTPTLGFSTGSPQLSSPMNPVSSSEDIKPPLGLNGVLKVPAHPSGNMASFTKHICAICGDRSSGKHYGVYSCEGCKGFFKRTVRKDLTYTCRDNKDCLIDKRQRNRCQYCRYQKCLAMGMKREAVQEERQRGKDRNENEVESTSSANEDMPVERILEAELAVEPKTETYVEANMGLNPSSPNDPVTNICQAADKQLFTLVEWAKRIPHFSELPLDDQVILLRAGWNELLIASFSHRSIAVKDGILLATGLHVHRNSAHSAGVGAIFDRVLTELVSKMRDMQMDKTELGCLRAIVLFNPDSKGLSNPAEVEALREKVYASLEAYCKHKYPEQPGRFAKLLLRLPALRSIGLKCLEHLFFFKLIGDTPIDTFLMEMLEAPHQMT

Question: For `COCCOCCOCCOC`, which outcome is on record?
Answer: inactive

Question: With `CC(C)=CCC/C(C)=C\CO` as the compound, how does the outcome read?
Answer: inactive

Question: With `CC(C)=CCC/C(C)=C/CO` as the compound, how does the outcome read?
Answer: inactive

Question: With `CC(C)=CCCC(C)CCO` (stereo not given) as the compound, how does the AC50 read?
Answer: 90.2 µM (active)

Question: And the outcome?
Answer: inactive

Question: What does the source list for `CN(C)c1ccc(Cc2ccc(N(C)C)cc2)cc1`?
Answer: AC50: 35.1 µM (active); outcome: inactive

Question: How did the outcome turn out when `C=CC(=C)CCC=C(C)C` was run?
Answer: inactive

Question: How did the outcome turn out when `O=C(O)c1cccc(Oc2ccccc2)c1` was run?
Answer: inactive

Question: Which AC50 does the source give for `CCCN(C1CCN(C(=O)C2CCNCC2)CC1)[C@@H]1CCc2ccc(OC)cc2C1` here?
Answer: 87.3 µM (active)

Question: How did the outcome turn out when `CCCCC(CC)COC(=O)c1ccc(C(=O)OCC(CC)CCCC)cc1` (stereo not given) was run?
Answer: inactive

Question: `Cc1ccc(C)c(O)c1` was tested. Which outcome did it give?
Answer: inactive

Question: For `CC/C(=C\C(=N/O)C(N)=O)C(C)[N+](=O)[O-]` (stereo not given), which AC50 is on record?
Answer: 31.6 µM (active)

Question: `O=C(O)c1cc(N=Nc2ccc(S(=O)(=O)Nc3ccccn3)cc2)ccc1O` was tested. Which outcome did it give?
Answer: inactive

Question: `CC1(C)C(=O)N(Br)C(=O)N1Br` was tested. Which outcome did it give?
Answer: inactive

Question: For `Cc1c(-c2cccnc2)c2ccccc2n1CCCCC(=O)O`, which outcome is on record?
Answer: inactive

Question: How did the outcome turn out when `COCCOc1cc2cc(C(=O)NC3CCN(C(C)C)CC3)n(CC(=O)Nc3ccc(Cl)cn3)c2cn1` was run?
Answer: inactive

Question: `CN(C)c1ccc(N=NS(=O)(=O)O)cc1` was tested. Which outcome did it give?
Answer: inactive

Question: `COC(=O)c1c(Cl)c(Cl)c(C(=O)OC)c(Cl)c1Cl` was tested. Which AC50 did it give?
Answer: 68.6 µM (active)

Question: And the outcome?
Answer: inactive

Question: How did the outcome turn out when `CNCc1ccc(NC(=O)c2c[nH]c3c2C(=O)CCC3)cc1` was run?
Answer: inactive

Question: `O=C(O)CCN(C1(C(=O)NO)CCCC1)S(=O)(=O)c1ccc(Oc2ccc(F)cc2)cc1` was tested. Which outcome did it give?
Answer: inactive

Question: How did the outcome turn out when `CC(C)CC(C)(O)C#CC(C)(O)CC(C)C` (stereo not given) was run?
Answer: inactive

Question: For `CC(C)(O)c1coc(S(=O)(=O)NC(=O)Nc2c3c(cc4c2CCC4)CCC3)c1`, which outcome is on record?
Answer: inactive

Question: Which results are given for `CC(C)c1cccc(C(C)C)c1N1C(=O)c2ccc(O)cc2C1=O`?
Answer: AC50: 35.4 µM (active); outcome: inactive

Question: For `O=C(NS(=O)(=O)/C=C/c1ccccc1)c1ccc(F)cc1Cl`, which AC50 is on record?
Answer: 27.4 µM (active)

Question: With `COc1ccc(/C=C/S(=O)(=O)NC(=O)c2ccc(C)cc2Cl)cc1` as the compound, how does the AC50 read?
Answer: 24 µM (active)

Question: With `O=C1CCC(N2C(=O)c3ccccc3C2=O)C(=O)N1` (stereo not given) as the compound, how does the outcome read?
Answer: inactive

Question: For `CC(=O)OCCC(C)C`, which outcome is on record?
Answer: inactive

Question: How did the outcome turn out when `Fc1ccccc1[C@@H](F)COC1CCC(Nc2ncnc3[nH]ncc23)CC1` (stereo not given in full) was run?
Answer: inactive
